Experimental data reported in PubChem BioAssay (NCATS).
Records with an inconclusive call do not appear. Entries that show only a call come without a potency. Activity calls are given as the source filed them. Calls follow the shape of the dose curve; as a rule, active = well fitted inhibition curve with a large enough effect; inconclusive = small, poorly fitted or top-dose-only effect; inactive = flat fitted curve, though single readings scatter. Peptide text beside a SMILES is read from it.

Key:
Assay in all cases: qHTS profiling for inhibitors of Plasmodium falciparum proliferation (AID 504749); also: nearly all actives have a fitted effect of over 60% in size
Settings in all cases: P. falciparum in erythrocytes, SYBR Green DNA, 72 h; series mostly up to 28.7 µM
CP191 = system: CP191
Procedure, shortened: (§1)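 In a 72 h erythrocytic culture (37 C, humidified, 5% CO2) at 2.5% hematocrit and 0.3% starting parasitemia, compounds were tested; SYBR Green I in detergent lysis buffer stained parasite DNA overnight.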

CP192 = system: CP192
Procedure, shortened: as §1

CP194 = system: CP194
Procedure, shortened: as §1

CP201 = system: CP201
Procedure, shortened: as §1

CP203 = system: CP203
Procedure, shortened: as §1

CP211 = system: CP211
Procedure, shortened: as §1

CP217 = system: CP217
Procedure, shortened: as §1

CP237 = system: CP237
Procedure, shortened: as §1

CP238 = system: CP238
Procedure, shortened: as §1

CP247 = system: CP247
Procedure, shortened: as §1

CP250 = system: CP250
Procedure, shortened: as §1

CP252 = system: CP252
Procedure, shortened: as §1

CP260 = system: CP260
Procedure, shortened: as §1

CP262 = system: CP262
Procedure, shortened: as §1

CP265 = system: CP265
Procedure, shortened: as §1

CP266 = system: CP266
Procedure, shortened: as §1

CP268 = system: CP268
Procedure, shortened: as §1

CP269 = system: CP269
Procedure, shortened: as §1

CP215 = system: CP215
Procedure, shortened: as §1

CP256 = system: CP256
Procedure, shortened: as §1
Potency is read from the fitted curve at half-maximal effect.

C[Se]CCC(N)C(=O)O (centres undefined)
Potency (CP191): inactive
Potency (CP192): inactive
Potency (CP194): inactive
Potency (CP201): inactive
Potency (CP203): inactive
Potency (CP211): inactive
Potency (CP217): inactive
Potency (CP237): inactive
Potency (CP238): inactive
Potency (CP247): inactive
Potency (CP250): inactive
Potency (CP252): inactive
Potency (CP260): inactive
Potency (CP262): inactive
Potency (CP265): inactive
Potency (CP266): inactive
Potency (CP268): inactive
Potency (CP269): inactive

COC(=O)[C@H](Cc1ccccc1)NC(=O)[C@@H](N)CC(=O)O (H-Asp-Phe-OMe)
Potency (CP191): inactive
Potency (CP192): inactive
Potency (CP194): inactive
Potency (CP201): inactive
Potency (CP203): inactive
Potency (CP211): inactive
Potency (CP215): inactive
Potency (CP217): inactive
Potency (CP237): inactive
Potency (CP238): inactive
Potency (CP247): inactive
Potency (CP250): inactive
Potency (CP252): inactive
Potency (CP256): inactive
Potency (CP260): inactive
Potency (CP262): inactive
Potency (CP265): inactive
Potency (CP266): inactive
Potency (CP268): inactive
Potency (CP269): inactive

CS(=O)(=O)OCCCCOS(C)(=O)=O
Potency (CP191): inactive
Potency (CP192): inactive
Potency (CP194): inactive
Potency (CP201): inactive
Potency (CP203): inactive
Potency (CP211): inactive
Potency (CP215): inactive
Potency (CP217): inactive
Potency (CP237): inactive
Potency (CP238): inactive
Potency (CP247): inactive
Potency (CP250): inactive
Potency (CP252): inactive
Potency (CP256): inactive
Potency (CP260): inactive
Potency (CP262): inactive
Potency (CP265): inactive
Potency (CP266): inactive
Potency (CP268): inactive
Potency (CP269): inactive

C=C(c1ccc(C(=O)O)cc1)c1cc2c(cc1C)C(C)(C)CCC2(C)C
Potency (CP191): inactive
Potency (CP192): inactive
Potency (CP194): inactive
Potency (CP201): inactive
Potency (CP203): inactive
Potency (CP211): inactive
Potency (CP215): inactive
Potency (CP217): inactive
Potency (CP237): inactive
Potency (CP238): inactive
Potency (CP247): inactive
Potency (CP250): inactive
Potency (CP252): inactive
Potency (CP256): inactive
Potency (CP262): inactive
Potency (CP265): inactive
Potency (CP266): inactive
Potency (CP268): inactive
Potency (CP269): inactive

Cc1cccc(C)c1OCC(=O)N[C@@H](Cc1ccccc1)[C@@H](O)C[C@H](Cc1ccccc1)NC(=O)[C@H](C(C)C)N1CCCNC1=O
Potency (CP191): 5.62 µM (active)
Potency (CP192): 6.75 µM (active)
Potency (CP194): 7.57 µM (active)
Potency (CP201): 10.7 µM (active)
Potency (CP203): 6.01 µM (active)
Potency (CP211): 7.57 µM (active)
Potency (CP215): 6.01 µM (active)
Potency (CP217): 3.98 µM (active)
Potency (CP237): 2.82 µM (active)
Potency (CP238): 5.01 µM (active)
Potency (CP247): 7.08 µM (active)
Potency (CP250): 7.08 µM (active)
Potency (CP252): 4.47 µM (active)
Potency (CP256): 11.2 µM (active)
Potency (CP260): 3.98 µM (active)
Potency (CP262): 9.53 µM (active)
Potency (CP265): 5.01 µM (active)
Potency (CP268): 9.53 µM (active)
Potency (CP269): 6.75 µM (active)

CNC[C@H](O)c1ccc(O)c(O)c1
Potency (CP191): inactive
Potency (CP192): inactive
Potency (CP194): inactive
Potency (CP201): inactive
Potency (CP203): inactive
Potency (CP211): inactive
Potency (CP217): inactive
Potency (CP237): inactive
Potency (CP238): inactive
Potency (CP247): inactive
Potency (CP250): inactive
Potency (CP252): inactive
Potency (CP256): inactive
Potency (CP260): inactive
Potency (CP262): inactive
Potency (CP265): inactive
Potency (CP266): inactive
Potency (CP268): inactive
Potency (CP269): inactive

CNC[C@@H](O)[C@@H](O)[C@H](O)[C@H](O)CO
Potency (CP191): inactive
Potency (CP192): inactive
Potency (CP194): inactive
Potency (CP201): inactive
Potency (CP203): inactive
Potency (CP211): inactive
Potency (CP215): inactive
Potency (CP217): inactive
Potency (CP237): inactive
Potency (CP238): inactive
Potency (CP247): inactive
Potency (CP250): inactive
Potency (CP252): inactive
Potency (CP256): inactive
Potency (CP260): inactive
Potency (CP262): inactive
Potency (CP265): inactive
Potency (CP268): inactive
Potency (CP269): inactive

COc1ccc(C2(C#N)CCC(C(=O)O)CC2)cc1OC1CCCC1 (centres undefined)
Potency (CP191): inactive
Potency (CP192): inactive
Potency (CP194): inactive
Potency (CP201): inactive
Potency (CP203): inactive
Potency (CP211): inactive
Potency (CP215): inactive
Potency (CP217): inactive
Potency (CP237): inactive
Potency (CP238): inactive
Potency (CP247): inactive
Potency (CP250): inactive
Potency (CP252): inactive
Potency (CP256): inactive
Potency (CP260): inactive
Potency (CP262): inactive
Potency (CP265): inactive
Potency (CP268): inactive
Potency (CP269): inactive

CCN(CC)CCOc1ccc(Cc2ccccc2)cc1
Potency (CP191): inactive
Potency (CP192): inactive
Potency (CP194): inactive
Potency (CP201): inactive
Potency (CP203): inactive
Potency (CP211): inactive
Potency (CP215): inactive
Potency (CP217): inactive
Potency (CP237): inactive
Potency (CP238): inactive
Potency (CP250): inactive
Potency (CP252): inactive
Potency (CP256): inactive
Potency (CP262): inactive
Potency (CP265): inactive
Potency (CP266): inactive
Potency (CP268): inactive
Potency (CP269): inactive

Oc1ccc(OCc2ccccc2)cc1
Potency (CP191): inactive
Potency (CP192): inactive
Potency (CP194): inactive
Potency (CP201): inactive
Potency (CP211): inactive
Potency (CP215): inactive
Potency (CP217): inactive
Potency (CP237): inactive
Potency (CP238): inactive
Potency (CP247): inactive
Potency (CP250): inactive
Potency (CP252): inactive
Potency (CP256): inactive
Potency (CP260): inactive
Potency (CP265): inactive
Potency (CP266): inactive
Potency (CP268): inactive
Potency (CP269): inactive

O=C(NCCO[N+](=O)[O-])c1cccnc1
Potency (CP191): inactive
Potency (CP192): inactive
Potency (CP194): inactive
Potency (CP201): inactive
Potency (CP203): inactive
Potency (CP211): inactive
Potency (CP215): inactive
Potency (CP217): inactive
Potency (CP237): inactive
Potency (CP238): inactive
Potency (CP247): inactive
Potency (CP250): inactive
Potency (CP252): inactive
Potency (CP256): inactive
Potency (CP260): inactive
Potency (CP262): inactive
Potency (CP265): inactive
Potency (CP268): inactive
Potency (CP269): inactive

Cc1cc(=O)oc2cc(O)ccc12
Potency (CP191): inactive
Potency (CP192): inactive
Potency (CP194): inactive
Potency (CP201): inactive
Potency (CP203): inactive
Potency (CP211): inactive
Potency (CP215): inactive
Potency (CP237): inactive
Potency (CP266): inactive
Potency (CP268): inactive
Potency (CP269): inactive

CCCc1cc(=O)[nH]c(=S)[nH]1
Potency (CP191): inactive
Potency (CP192): inactive
Potency (CP194): inactive
Potency (CP201): inactive
Potency (CP203): inactive
Potency (CP211): inactive
Potency (CP215): inactive
Potency (CP217): inactive
Potency (CP237): inactive
Potency (CP238): inactive
Potency (CP247): inactive
Potency (CP250): inactive
Potency (CP252): inactive
Potency (CP256): inactive
Potency (CP260): inactive
Potency (CP262): inactive
Potency (CP265): inactive
Potency (CP266): inactive
Potency (CP268): inactive
Potency (CP269): inactive

CN1C(C(=O)Nc2ccccn2)=C(O)c2sccc2S1(=O)=O
Potency (CP191): inactive
Potency (CP192): inactive
Potency (CP194): inactive
Potency (CP201): inactive
Potency (CP203): inactive
Potency (CP211): inactive
Potency (CP215): inactive
Potency (CP217): inactive
Potency (CP237): inactive
Potency (CP238): inactive
Potency (CP247): inactive
Potency (CP250): inactive
Potency (CP252): inactive
Potency (CP256): inactive
Potency (CP260): inactive
Potency (CP262): inactive
Potency (CP265): inactive
Potency (CP266): inactive
Potency (CP268): inactive
Potency (CP269): inactive
